# High-throughput results as filed in PubChem BioAssay.
# Only some compounds are listed: those with a hit (about 9.5% of all), similar ones and a draw of the others.
# NS1 function inh: qHTS Assay for Inhibitors of Influenza NS1 Protein Function; 0.4% of 270,000 active; Potency, µM (top dose mostly 46.1 µM), inactives show top-dose activity, positive = more growth; also: actives are rising curves; nearly all actives have a fitted effect of over 50% in size
#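 Compounds were scored for reversing the slow growth caused by influenza A NS1 in S. cerevisiae, measured by optical density at 600 nm. Assay medium contained 2% galactose at pH 6.0; NS1-free yeast of the same strain were the positive control.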
# Pf growth 48h: Primary qHTS for delayed death inhibitors of the malarial parasite plastid, 48 hour incubation | P. falciparum luciferase growth in erythrocytes, 48 h | Potency, µM (highest dose often 28.7 µM), for the others: top-dose activity change, negative = inhibition, hits mostly inhibitors | 5.9% of 310,000 active | AID 504832, 2011; active = well fitted inhibition curve with a large enough effect; inconclusive = small, poorly fitted or top-dose-only effect, or another doubt; inactive = no such curve, though single readings can be large or run the other way; also: % is scaled to controls: 0 for no effect and ±100 for the full control effect
#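 Here the parasites carry a stable luciferase gene and grow inside erythrocytes in Albumax-based RPMI medium with compound for one erythrocytic cycle. Activity is scored as loss of luminescent signal.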
# RE007 growth inh: qHTS Assay for Inhibitors of the HIV-1 protein Vpr | S. pombe RE007 Vpr strain, BacTiter-Glo ATP luminescence, 24 h | Potency, µM (doses to about 92.2 µM), for the others: at the highest dose activity change, negative = less growth, usual class: inhibitors | 0.21% of 360,000 active | AID 651644, 2012; active = well fitted falling curve with a large enough effect; inconclusive = small, poorly fitted or top-dose-only effect; inactive = no such curve, though single readings can be large or run the other way; also: % is scaled to controls: 0 for no effect and ±100 for the full control effect; nearly all actives have a fitted effect of over 50% in size
#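 Fission yeast RE007 carrying one integrated HIV-1 vpr copy, seeded at OD 0.01 in PMG+AL medium with 23 nL pinned compound. Grown 24 h at 30 degrees; viability read by BacTiter-Glo luminescence after 5 min.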
# Pf growth 96h: Primary qHTS for delayed death inhibitors of the malarial parasite plastid, 96 hour incubation. P. falciparum luciferase reporter growth, 96 h. Potency, µM (titrated, usually from 28.7 µM), for inactives: at the top dose activity change, negative = inhibition, most hits filed as inhibitors. 6.9% of 320,000 active. AID 504834, 2011; active = well fitted inhibition curve with a large enough effect; inconclusive = small, poorly fitted or top-dose-only effect, or another doubt; inactive = no such curve, though single readings can be large or run the other way; also: % is scaled to controls: 0 for no effect and ±100 for the full control effect
#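 Compounds incubated with erythrocytes infected by luciferase-expressing P. falciparum (2% hematocrit, 0.05% parasitemia final) for 96 hours, 37 C in 5% CO2. Growth inhibition scored as decreased luciferase luminescence.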
# SARS PLpro yeast: qHTS of Yeast-based Assay for SARS-CoV PLP; S. cerevisiae expressing SARS-CoV PLpro, growth rescue; Potency, µM (doses to about 32.9 µM), for the others: at the highest dose activity, positive = growth rescue, actives largely listed as activators; 0.19% of 330,000 active; AID 485353, 2010; also: 0% is about no effect; nearly all actives have a fitted effect of over 55% in size
# Starred values were filed as active, the others as inactive; ? = inconclusive; · = no result shown; [ ] = remark or other dose. Unless noted, calls follow the shape of the full dose curve. Potency is read from the fitted curve at half-maximal effect.
SMILES,NS1 function inh,Pf growth 48h,RE007 growth inh,Pf growth 96h,SARS PLpro yeast
O=C(Nc1ccccc1)C(=O)c1cn(CC(=O)N2CCCCC2)c2ccccc12,?,-20%,-6%,10µM*,2%
Cc1nc(C(F)(F)F)c(C(=O)N/N=C(\N)c2ccccn2)s1,·,?,4%,?,-2%
C[C@@H](NC(=O)c1nc[nH]c1C(=O)NCCCCCNC(=O)OC(C)(C)C)c1ccccc1,·,·,6%,·,-5%
O=C(Nc1ccccc1Cl)N1CCSc2ccccc21,-1%,1.5µM*,2%,-11%,0%
Cc1ccc(NC(=O)C2CCCN(c3ncccn3)C2)c(C)c1 (stereo unspecified),2%,73%,?,13µM*,0%
COc1ccc(NC(=O)Cn2c(=O)n(-c3ccc(CC(=O)NCc4ccco4)cc3)c(=O)c3ccccc32)cc1,·,19%,-4%,15%,3%
CCN1C(=O)c2ccccc2S(=O)c2ccc(C(=O)NCCN(CC(C)C)CC(C)C)cc21 (stereo unspecified),-4%,12µM*,7%,76%,1%
Cc1cc(Nc2c(C)cccc2C)n2nc(C)nc2n1,-2%,·,5%,?,-8%
COC(=O)[C@]12CCCCC=C1N(Cc1ccc(Cl)cc1Cl)C(=O)[C@H](CC(=O)NCCCCc1ccccc1)C2,·,·,7%,·,·
COc1cc(C2C3=C(COC3=O)OC(C)(C)Oc3cc4c(cc32)OCO4)cc(OC)c1OC (stereo unspecified),·,·,10%,·,·
COc1ccc(N(CC(=O)Nc2ccc(C)cn2)S(=O)(=O)c2c(C)noc2C)cc1,-44%,1%,-9%[3.69 µM],-1%,0%
COC(=O)c1cc(C)ccc1/C=C1/Cc2c(C)cc(C)cc2C1=O,·,·,10%,·,·
O=C(Nn1cnnc1)c1ccccc1Cl,?,3%,9%,8.3µM*,4%
CCc1cc(C(=O)NC(C)C2CCCO2)cs1 (stereo unspecified),4%,54%,14%,-19%,?
CN1C(=O)CC(N2CCN(CCN=CC3=C(O)CC(C)(C)CC3=O)CC2)C1=O (stereo unspecified),-45%,-11%,-17%,12µM*,1%
Cn1cc(Br)c(C(=O)Nc2nccs2)n1,2%,69%,2%,31%,6%
CCCS(=O)(=O)N1CCC(C(=O)NCCN(CC)c2ccccc2)CC1,-3%,8%,11%,41%,0%
CCOc1ccc(NC(=S)Nc2ccc(OC)cc2)cc1,0%,-11%,1%,?,0%
CC(C)C(c1nnnn1Cc1ccco1)N1CCN(c2cccc(Cl)c2)CC1 (stereo unspecified),-55%,0%,-13%,121%,-5%
COc1ccc(Br)cc1[C@H]1[C@@H]2C=CCC[C@@]2(C)C(=O)N1Cc1ccccc1,-65%,?,14%,12µM*,-18%
Cc1ccc(S(=O)(=O)NC(=O)C2(C)CCN2C(=O)COc2ccc(Cl)cc2)nc1 (stereo unspecified),·,·,26%,·,·
COc1cc(/C=C/c2cc[n+](C)cc2)ccc1OCC(=O)Nc1ccccc1,-6%,3.7µM*,-19%,-10%,-3%
CCCC(=O)NC(c1ccc(OC)c(OC)c1)c1c(O)ccc2ccccc12 (stereo unspecified),10%,?,5%,?,-3%
COc1ccc(CNc2ncc(-c3ccc(Cl)cc3)n2C)c(OC)c1OC,-1%,-26%,-12%,2.9µM*,-1%
COc1ccccc1NS(=O)(=O)c1cc(NC(=O)CCc2nc3ccccc3c(=O)[nH]2)ccc1C,·,?,5%,10µM*,-1%
SMILES,NS1 function inh,Pf growth 48h,RE007 growth inh,Pf growth 96h,SARS PLpro yeast
CCNc1nc(NC(C)(C)C)nc(N(CC)n2cnnc2)n1,-20%,-26%,4%,·,-3%
CN(C)S(=O)(=O)N1CCN(c2ccc([N+](=O)[O-])c(NC3CC3)c2)CC1,-14%,4.1µM*,12%,?,-1%
O=C(COc1ccc(Cl)cc1Cl)N(c1ccccn1)C1CCCCC1,-28%,?,5%,121%,3%
Cc1c(NC(=O)C2CCCN2S(=O)(=O)c2cccc3nsnc23)cccc1C(=O)O (stereo unspecified),-6%,·,9%,9.3µM*,7%
Cn1c(NCCCN2CCOCC2)nc2c1c(=O)n(Cc1ccc(Cl)c(Cl)c1)c(=O)n2C,-11%,13µM*,-3%,·,7%
O=C(CSc1nnc(Cc2cccs2)n1-c1ccc(Cl)cc1)NCc1ccc2c(c1)OCO2,14%,0.93µM*,2%,7.4µM*,2%
Cc1ccc(S(=O)(=O)N2C[C@H]3n4c(=O)ccc(=O)n4C[C@H](OC(=O)NCC4CCCCC4)[C@@]3(O)C2)cc1,·,·,22%,·,·
Cc1nnc(NC(=O)CSc2ccccc2N)s1,11%,27%,4%,?,1%
Cc1ccc(NC(=O)CN(C)C(=O)c2nn(C)c(=O)c3ccccc23)cc1,-5%,1%,-7%,33%,1%
CCN(CCNCC(O)COCc1ccc(Cl)cc1)c1cccc(C)c1 (stereo unspecified),·,8.3µM*,-5%,?,-8%
Cc1oc(-c2cccc(Cl)c2)nc1CN1CCC(C(=O)NCCCN2CC(C)CC(C)C2)CC1 (stereo unspecified),3%,7.4µM*,-10%,-26%,-1%
CCOC(=O)c1c(NC(=O)CSc2nc3ccccc3[nH]2)sc2c1CC(C)(C)NC2(C)C,·,10µM*,-12%,7.4µM*,5%
CC[C@@H](C(=O)[C@@H](C)[C@@H](O)[C@H](C)CCc1ccc(C)c(O)c1C(=O)O)[C@H]1O[C@](CC)([C@H]2CC[C@](O)(CC)[C@H](C)O2)C[C@@H]1C,-118%,0.093µM*,3%,?,-29%
O=C(COC(=O)c1cnccn1)c1cccc([N+](=O)[O-])c1,3%,7%,2%,1%,2%
CCN(CC)S(=O)(=O)c1ccc2[nH]cc(C(=O)NCCCN3CCCCC3)c(=O)c2c1,8%,?,8%,?,11%
O=[N+]([O-])c1ccc(N2CCN(C(=S)Nc3ccccc3)CC2)cc1,·,2.1µM*,15%,-15%,2%
O=C(CSc1nnc(-c2cccs2)n1CC1CCCO1)c1cc2ccccc2o1 (stereo unspecified),0%,30%,-17%,12µM*,-8%
c1ccc(Cn2c(Sc3nnnn3-c3ccccc3)nnc2-c2ccccc2)cc1,0%,1.9µM*,2%,?,0%
